Laboratory results reported in PubChem BioAssay (Tox21).
Unmarked numbers belong to inactive results. Inconclusive results are not listed. A call without a number means that no potency is given here. Active and inactive are the calls of the source. Unless noted, calls come from the whole dose curve.

Experiments:
[1] = Nuclear factor erythroid 2-related factor 2/antioxidant responsive element (Nrf2/ARE) small molecule agonists: qHTS cell viability counter screen in human keratinocytes (AID 1919968; active = well fitted curve in the direction sought with a large enough effect in the repeat runs; an effect the other way counts as inactive or inconclusive; note: nearly all actives have a fitted effect of over 55% in size; note: potency is the fitted concentration of half-maximal effect)
Summary of the method: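 HaCaT ARE reporter line, 1,500 cells/well; 5 h settle, 37 C/5% CO2; cpd in DMSO pinned; 23 h exposure; CellTiter-Fluor, 1 h; fluorescence.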

[2] = Nuclear factor erythroid 2-related factor 2/antioxidant responsive element (Nrf2/ARE) small molecule agonists: luciferase reporter gene qHTS assay in human keratinocytes (AID 1919969); note: nearly all actives have a fitted effect of over 35% in size; note: potency is the fitted concentration of half-maximal effect
[3] = molecular target: Gonadotropin-releasing hormone receptor (Homo sapiens) (UniProt P30968); assay: Human gonadotropin-releasing hormone receptor (GnRHR) small molecule agonists, calcium flux assay in GnRHR-HEK293 cells (AID 1920063); note: nearly all actives have a fitted effect of over 35% in size
Summary of the method: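 GnRHR-HEK293, 1500 cells/well, 18 h 37 C/5% CO2; Ca dye 1 h 37 C; cpd pinned (DMSO), agonist mode; kinetic FL 480/540, 3 min, 1 s reads; 15 conc, n=3.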

[4] = molecular target: KiSS-1 receptor (Homo sapiens) (UniProt Q969F8); assay: Human kisspeptin (KISS1R) small molecule agonists, calcium flux assay in KISS1R-HEK293 cells (AID 1920064; active = well fitted curve in the direction sought with a large enough effect in the repeat runs; an effect the other way counts as inactive or inconclusive)
Summary of the method: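 Stable human KISS1R HEK293 line; 18 h plating, 37 C/5% CO2; calcium dye 1 h 37 C; compound pin transfer; kinetic fluorescence Ex/Em 480/540, 3 min.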

[5] = G protein-coupled receptor (GPCR) small molecule agonists, calcium flux assay: HEK293 wild type cell line counter screen (AID 1920065)
Summary of the method: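 Kinetic fluorescence at Ex/Em 480/540, recorded every second over 3 min, served as the read-out after compound addition. Each compound was tested at 15 concentrations in triplicate on cells pre-loaded with calcium dye for 1 h.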

[6] = p53 small molecule agonists, cell-based qHTS assay with human liver microsomes (AID 1963577);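 note: p53 response element beta-lactamase reporter cells with liver microsomes plus NADPH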
Summary of the method: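 HLM-supplemented p53RE-bla reporter assay: 16 h compound exposure at 37 C, microsomes and NADPH each 0.5 mg/mL final, read by fluorescence intensity.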

[7] = p53 small molecule agonists, cell-based qHTS assay with rat liver microsomes (AID 1963578)
Summary of the method: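 Quantitative HTS of the Tox21 10K library: p53RE-bla cells, rat liver microsomes plus NADPH at 0.5 mg/mL final each, 16 h at 37 C, beta-lactamase fluorescence detection.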

[8] = p53 small molecule agonists, cell-based qHTS assay with human liver microsomes: qHTS cell viability counter screen (AID 1963579); note: nearly all actives have a fitted effect of over 45% in size
Summary of the method: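 Viability of p53RE-bla cells is measured as CellTiter-Glo luminescence following a 16 h, 37 C incubation with compound, liver microsomes from human donors and NADPH.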

[9] = p53 small molecule agonists, cell-based qHTS assay with rat liver microsomes: qHTS cell viability counter screen (AID 1963580); note: nearly all actives have a fitted effect of over 45% in size
Summary of the method: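 Viability is assessed in parallel with the p53 reporter read: HCT-116 p53RE-bla cells receive compounds plus rat microsomes and NADPH (0.5 mg/mL final apiece), incubate 16 h at 37 C, and then CellTiter-Glo luminescence is recorded.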

[10] = molecular target: 5-hydroxytryptamine receptor 2A (Homo sapiens) (UniProt P28223); assay: 5-hydroxytryptamine receptor 2A (HTR2A) small molecule antagonists, cell-based qHTS assay (AID 1963586); note: nearly all actives have a fitted effect of over 45% in size
Summary of the method: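 Antagonist-mode intracellular calcium assay: DOI (4 nM) added after 5 min compound pre-incubation at room temperature to dye-loaded HTR2A-CHO cells. Fluorescence followed for 3 min, sampled every second.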

[11] = molecular target: 5-hydroxytryptamine receptor 2A (Homo sapiens) (UniProt P28223); assay: 5-hydroxytryptamine receptor 2A (HTR2A) small molecule agonists, cell-based qHTS assay (AID 1963587); note: nearly all actives have a fitted effect of over 30% in size
Summary of the method: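 CHO cells stably expressing human HTR2A, plated 18 h, loaded with calcium dye 1 h at 37 C. Agonist mode: compounds added and intracellular calcium fluorescence recorded kinetically for 2 min at 1 sec intervals.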

[12] = molecular target: Muscarinic acetylcholine receptor M1 (Homo sapiens) (UniProt P11229); assay: Cholinergic receptor muscarinic 1 (CHRM1) small molecule antagonists, cell-based qHTS assay (AID 1963588); note: nearly all actives have a fitted effect of over 40% in size; note: potency is the fitted concentration of half-maximal effect
Summary of the method: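 CHRM1-CHO calcium-flux assay, antagonist mode. Cells were seeded 18 h, dye-loaded 1 h at 37 C and given compound for 5 min at RT, then acetylcholine was added at 50nM. FDSS fluorescence was read 3 min; 15 concentrations, three runs.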

[13] = molecular target: Muscarinic acetylcholine receptor M1 (Homo sapiens) (UniProt P11229); assay: Cholinergic receptor muscarinic 1 (CHRM1) small molecule agonists, cell-based qHTS assay (AID 1963589); note: nearly all actives have a fitted effect of over 35% in size
Summary of the method: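 Human M1 in stable CHO line; 18 h plating, 1 h dye load 37 C; cpd added (agonist mode); Ca2+ fluorescence kinetic read, 1 s intervals; 15 conc, 3 runs.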

[14] = molecular target: D(2) dopamine receptor (Homo sapiens) (UniProt P14416); assay: Dopamine D2 receptor (DRD2) small molecule agonists, cell-based qHTS assay (AID 1963594); note: nearly all actives have a fitted effect of over 35% in size
Summary of the method: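 HEK293 cells stably expressing human DRD2, pre-treated with PDE inhibitor Ro20-1724 (0.1 mM final) and compound 10 min at room temperature, then stimulated with NKH477 (200nM […]) for 30 min. cAMP read by HTRF (665/620 nm).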

[15] = molecular target: D(2) dopamine receptor (Homo sapiens) (UniProt P14416); assay: Dopamine D2 receptor (DRD2) small molecule antagonists, cell-based qHTS assay (AID 1963595; active = well fitted inhibition curve with a large enough effect in the signal ratio in the repeat runs, with a control signal flat; the % refers to the signal ratio)
Summary of the method: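 DRD2-HEK293; 0.1 mM Ro20-1724; cpd 10 min RT; NKH477 200 nM + quinpirole 12 nM, 30 min RT; HTRF cAMP (cAMP-d2/anti-cAMP cryptate), 665/620 nm ratio after 1 h.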

[16] = p53 small molecule agonists, cell-based qHTS assay (AID 1963582; active = well fitted activation curve with a large enough effect in the signal ratio in the repeat runs, not every such curve was filed as active; the % refers to the signal ratio)
Summary of the method: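 Reporter line: p53RE-bla. Pre-incubation 5 h, 37 C, 5% CO2; compound (DMSO, pin tool) 16 h, 37 C; B/G FRET substrate 2 h RT; fluorescence intensity read.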

[17] = cAMP Responsive Elements (CRE) small molecule agonists, cell-based qHTS assay (AID 1963590)
Summary of the method: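 HEK 293T CRE-bla, 2,000 cells/well, 18 h preincubation 37 C/5% CO2; cpds (DMSO) pinned, 3 h; LiveBLAzer B/G FRET substrate, 2 h RT.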

[18] = cAMP Responsive Elements (CRE) small molecule antagonists, cell-based qHTS assay (AID 1963591; active = well fitted inhibition curve with a large enough effect in the signal ratio in the repeat runs, not every such curve was filed as active; the % refers to the signal ratio)
Summary of the method: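 Beta-lactamase reporter read by FRET substrate (LiveBLAzer B/G) after 2 h at room temperature. CRE-bla HEK293T cells had received compound plus 0.25 uM (final) NKH477 for 3 h at 37 °C.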

[19] = molecular target: Beta-2 adrenergic receptor (Homo sapiens) (UniProt P07550); assay: Adrenergic beta2 receptor (ADRB2) small molecule agonists, cell-based qHTS assay (AID 1963593);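 note: CHO cells stably overexpressing human ADRB2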
Summary of the method: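 CHO cells stably over-expressing ADRB2 were plated overnight at 37C, then dosed with compounds plus a stimulation mix containing 100uM IBMX and 25uM Ro-20-1724 for 0.5hr at room temperature. cAMP was measured by HTRF competition, 1hr.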

[20] = molecular target: Beta-2 adrenergic receptor (Homo sapiens) (UniProt P07550); assay: Adrenergic beta2 receptor (ADRB2) small molecule antagonists, cell-based qHTS assay (AID 1963592); note: series mostly up to about 92 µM; nearly all actives have a fitted effect of over 50% in size
Summary of the method: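 Cells (CHO, stable ADRB2 overexpression) incubated 18-20hr at 37C; compounds added from DMSO; agonist mix (1nM isoproterenol, 100uM IBMX, 25uM Ro-20-1724) added; 0.5hr RT; d2-cAMP and anti-cAMP-cryptate added; 1hr RT; 665/615 nm read.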

Gonadotropin-releasing hormone receptor (Homo sapiens), sequence (P30968 whole entry, looked up): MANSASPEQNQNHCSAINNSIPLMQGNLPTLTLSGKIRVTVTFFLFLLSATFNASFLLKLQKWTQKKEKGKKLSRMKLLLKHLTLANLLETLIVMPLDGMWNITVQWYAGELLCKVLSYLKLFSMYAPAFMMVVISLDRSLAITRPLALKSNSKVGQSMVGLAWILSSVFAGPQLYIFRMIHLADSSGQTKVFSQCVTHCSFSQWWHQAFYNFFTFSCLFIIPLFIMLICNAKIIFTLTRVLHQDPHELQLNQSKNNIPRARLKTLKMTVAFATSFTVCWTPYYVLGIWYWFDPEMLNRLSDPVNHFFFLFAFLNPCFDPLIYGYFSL
Beta-2 adrenergic receptor (Homo sapiens), sequence (P07550 whole entry, looked up): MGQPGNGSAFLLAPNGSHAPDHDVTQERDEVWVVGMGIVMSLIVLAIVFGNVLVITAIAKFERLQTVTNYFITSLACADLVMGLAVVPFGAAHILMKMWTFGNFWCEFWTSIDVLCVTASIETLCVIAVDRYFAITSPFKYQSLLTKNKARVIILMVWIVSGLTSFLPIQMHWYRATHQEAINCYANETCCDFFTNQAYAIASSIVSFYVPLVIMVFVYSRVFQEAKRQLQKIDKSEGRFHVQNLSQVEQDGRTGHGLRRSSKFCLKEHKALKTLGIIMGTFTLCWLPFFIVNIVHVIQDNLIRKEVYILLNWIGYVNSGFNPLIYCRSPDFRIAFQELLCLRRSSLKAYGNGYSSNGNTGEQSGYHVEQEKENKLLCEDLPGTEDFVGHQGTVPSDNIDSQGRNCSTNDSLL
KiSS-1 receptor (Homo sapiens), sequence (Q969F8 whole entry, looked up): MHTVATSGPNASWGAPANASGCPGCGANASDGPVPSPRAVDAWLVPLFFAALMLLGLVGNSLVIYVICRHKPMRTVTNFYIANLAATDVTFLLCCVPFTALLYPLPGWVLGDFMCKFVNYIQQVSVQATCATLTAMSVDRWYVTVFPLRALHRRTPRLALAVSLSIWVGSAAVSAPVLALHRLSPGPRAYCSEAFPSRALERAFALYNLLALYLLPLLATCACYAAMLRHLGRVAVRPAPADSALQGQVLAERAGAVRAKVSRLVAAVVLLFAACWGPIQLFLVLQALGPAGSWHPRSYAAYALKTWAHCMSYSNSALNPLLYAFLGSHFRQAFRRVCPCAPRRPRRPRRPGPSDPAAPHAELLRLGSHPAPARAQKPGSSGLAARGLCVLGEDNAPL
5-hydroxytryptamine receptor 2A (Homo sapiens), sequence (P28223 whole entry, looked up): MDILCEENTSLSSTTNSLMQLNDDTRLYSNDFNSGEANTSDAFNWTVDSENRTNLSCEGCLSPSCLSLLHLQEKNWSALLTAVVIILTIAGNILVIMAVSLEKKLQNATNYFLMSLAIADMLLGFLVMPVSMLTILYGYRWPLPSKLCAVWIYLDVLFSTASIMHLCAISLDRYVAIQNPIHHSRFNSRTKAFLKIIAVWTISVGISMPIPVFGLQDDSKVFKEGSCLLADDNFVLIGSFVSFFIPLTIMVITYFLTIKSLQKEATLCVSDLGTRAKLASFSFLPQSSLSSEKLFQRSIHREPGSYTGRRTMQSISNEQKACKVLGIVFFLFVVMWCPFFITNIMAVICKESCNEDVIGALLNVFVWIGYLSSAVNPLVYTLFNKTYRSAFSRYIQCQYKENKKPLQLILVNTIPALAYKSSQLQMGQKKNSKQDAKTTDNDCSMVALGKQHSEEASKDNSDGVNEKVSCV
Muscarinic acetylcholine receptor M1 (Homo sapiens), sequence (P11229 whole entry, looked up): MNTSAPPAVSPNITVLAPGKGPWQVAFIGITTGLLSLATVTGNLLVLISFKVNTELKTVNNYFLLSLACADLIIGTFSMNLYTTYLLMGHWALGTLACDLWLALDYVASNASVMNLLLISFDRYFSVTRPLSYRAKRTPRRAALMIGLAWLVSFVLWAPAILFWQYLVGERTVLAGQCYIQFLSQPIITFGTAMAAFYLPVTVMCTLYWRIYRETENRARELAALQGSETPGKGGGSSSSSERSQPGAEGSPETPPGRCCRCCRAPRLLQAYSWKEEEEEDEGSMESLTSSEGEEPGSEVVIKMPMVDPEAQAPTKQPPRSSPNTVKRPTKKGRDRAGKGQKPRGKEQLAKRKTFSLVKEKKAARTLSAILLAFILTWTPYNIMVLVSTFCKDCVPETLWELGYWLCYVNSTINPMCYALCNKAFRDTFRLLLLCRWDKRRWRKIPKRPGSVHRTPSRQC
D(2) dopamine receptor (Homo sapiens), sequence (P14416 whole entry, looked up): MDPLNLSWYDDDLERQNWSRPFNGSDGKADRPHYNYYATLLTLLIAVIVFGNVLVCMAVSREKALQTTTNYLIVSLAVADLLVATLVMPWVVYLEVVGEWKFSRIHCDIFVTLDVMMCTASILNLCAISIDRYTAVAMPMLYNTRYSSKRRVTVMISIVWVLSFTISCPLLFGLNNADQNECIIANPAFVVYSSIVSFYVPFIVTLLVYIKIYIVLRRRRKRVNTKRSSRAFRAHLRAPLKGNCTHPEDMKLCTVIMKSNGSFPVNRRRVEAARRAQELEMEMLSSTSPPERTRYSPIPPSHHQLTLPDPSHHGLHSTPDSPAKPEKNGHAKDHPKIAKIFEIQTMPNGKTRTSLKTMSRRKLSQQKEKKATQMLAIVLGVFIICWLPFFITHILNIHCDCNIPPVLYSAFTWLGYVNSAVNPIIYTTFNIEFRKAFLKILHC

| Compound | Potency [1] | Potency [2] | Potency [3] | outcome [4] | outcome [5] | Potency [6] | Potency [7] | Potency [8] | Potency [9] | Potency [10] | Potency [11] | Potency [12] | Potency [13] | Potency [14] | Potency [15] | Potency [16] | Potency [17] | Potency [18] | Potency [19] | Potency [20] |
| --- | --- | --- | --- | --- | --- | --- | --- | --- | --- | --- | --- | --- | --- | --- | --- | --- | --- | --- | --- | --- |
| O=C(O)c1cc(N=Nc2ccc([N+](=O)[O-])cc2)ccc1O | 26.8 µM (active) | inactive | inactive | inactive | inactive | inactive | inactive | inactive | inactive | inactive | inactive | inactive | inactive | inactive | inactive | – | – | – | – | – |
| C[C@@H]1C[C@H]2[C@@H]3CCC4=CC(=O)C=C[C@]4(C)[C@@]3(F)[C@@H](O)C[C@]2(C)[C@@]1(O)C(=O)COP(=O)(O)O | inactive | inactive | inactive | inactive | inactive | inactive | inactive | inactive | inactive | – | – | – | – | inactive | inactive | inactive | inactive | inactive | inactive | – |
| NC(=O)c1ccccc1[N+](=O)[O-] | inactive | inactive | inactive | inactive | inactive | inactive | inactive | inactive | inactive | inactive | inactive | inactive | inactive | inactive | inactive | – | inactive | – | inactive | inactive |
| O=C(O)c1cc(Cl)cc([N+](=O)[O-])c1Cl | inactive | inactive | inactive | inactive | inactive | inactive | inactive | inactive | – | inactive | inactive | inactive | inactive | inactive | inactive | inactive | – | inactive | inactive | inactive |
| Clc1ccc(C(Cn2ccnc2)OCc2c(Cl)cccc2Cl)c(Cl)c1 (stereo unspecified) | 23.7 µM (active) | 11.9 µM (active) | inactive | inactive | inactive | inactive | inactive | inactive | inactive | – | – | 11.6 µM (active) | inactive | inactive | inactive | – | inactive | – | inactive | inactive |
| CCCCCCCCCCCC[N+](C)(C)CC(=O)[O-] | inactive | inactive | inactive | inactive | inactive | inactive | inactive | inactive | inactive | – | – | inactive | inactive | inactive | inactive | – | inactive | – | inactive | – |
| COc1ccc2c(c1OC)C(=O)O[C@@H]2[C@H]1c2c(cc3c(c2OC)OCO3)CCN1C | inactive | inactive | inactive | inactive | inactive | inactive | inactive | inactive | inactive | – | – | – | – | inactive | – | – | inactive | inactive | – | inactive |
| CCCCCCOC(=O)CCC | inactive | inactive | inactive | inactive | inactive | inactive | inactive | inactive | – | inactive | inactive | inactive | inactive | inactive | inactive | inactive | inactive | inactive | – | inactive |
| O=P(O)(O)Oc1ccccc1 | inactive | inactive | inactive | inactive | inactive | inactive | inactive | inactive | – | inactive | inactive | inactive | inactive | inactive | inactive | inactive | inactive | inactive | – | inactive |
| NS(=O)(=O)c1ccc(Cl)c(S(N)(=O)=O)c1 | inactive | inactive | inactive | inactive | inactive | inactive | inactive | inactive | – | inactive | inactive | inactive | inactive | inactive | inactive | inactive | inactive | – | inactive | inactive |
| C=CC(C)(C)O | inactive | inactive | inactive | inactive | inactive | inactive | inactive | inactive | – | inactive | inactive | inactive | inactive | inactive | – | inactive | inactive | – | – | inactive |
| CC1=C(/C=C/C(C)=C/C=C/C(C)=C\C(=O)O)C(C)(C)CCC1 | inactive | 68.8 µM (active) | inactive | inactive | inactive | inactive | inactive | inactive | inactive | – | – | – | – | inactive | inactive | – | – | inactive | – | inactive |
| COc1cc(C)ccc1C(C)C | inactive | inactive | inactive | inactive | inactive | inactive | inactive | inactive | – | inactive | inactive | inactive | inactive | inactive | inactive | inactive | inactive | inactive | inactive | inactive |
| C1OCOCO1 | inactive | inactive | inactive | inactive | inactive | inactive | inactive | inactive | – | inactive | inactive | inactive | inactive | inactive | inactive | inactive | inactive | inactive | – | – |
| COC(=O)c1cc(C(=O)OC)cc(S(=O)(=O)O)c1 | inactive | inactive | inactive | inactive | inactive | inactive | inactive | inactive | – | inactive | inactive | inactive | inactive | inactive | inactive | inactive | inactive | – | – | inactive |
